Measured values reported in PubChem BioAssay (Tox21).
Results filed as inconclusive are left out. The source made the active and inactive calls. The call rests on the fitted dose curve; in most records, active means well fitted activation curve with a large enough effect in the repeat runs; inconclusive means weak or mixed curves; inactive means flat fitted curve, though single readings scatter.

Assay: A CellTox Green Cytotoxicity Assay to monitor cytotoxicity in HEK293 cells - 8 hour (AID 1224884); further: nearly all actives have a fitted effect of over 35% in size
Settings: CellTox Green fluorescence; series mostly up to 76.8 µM; cytotoxicity increase: at the top concentration
From the text: National Center for Advancing Translational Sciences [NCATS]
NIH Chemical Genomics Center [NCGC]
U.S. Environmental Protection Agency [EPA]
National Institutes of Environmental Health Sciences [NIEHS]
National Toxicology Program [NTP]
Cell-based models are critical for drug discovery. Determining the natural cytotoxic effects resulting from test compounds is an essential research activity. A CellTox Green Cytotoxicity Assay to monitor cytotoxicity in real time of continues cell culture during 40 hours of the compound treatment was used to screen Tox21 10K library compounds in Hek293 cells. CellTox Green Cytotoxicity Assay is a nonlytic, homogeneous, biofluorescent method to measure cytotoxicity in cell culture after experimental manipulation. The assay system uses a proprietary asymmetric cyanine dye that is excluded from viable cells but preferentially stains the dead cell's DNA. […] Viable cells produce no appreciable increases in fluorescence. Therefore, the fluorescence signal produced by the binding interaction with dead cell DNA is proportional to cytotoxicity.
The mixture of Hek293 cell suspension and reagents were dispensed at 600cells/6 ul/well in 1536-well tissue culture treated black solid bottom plates using a Multidrop dispenser. After the assay plates were incubated at a 37 C/5% CO2 incubator for 5 hours, 23 nL of compounds dissolved in DMSO, positive and negative controls was transferred to the assay plate by a pintool work station. The plates were incubated at 37 C for 40 hours. The fluorescence intensity were measured at 0h, 8h, 16h, 24h, 32h and 40h time points using ViewLux plate reader during compound treatment.
On the % scale 0 is the no-effect control and ±100 the full control effect.

Question: Which “cytotoxicity increase” value does the source give for `CC(C)(C)c1cc(CO)cc(C(C)(C)C)c1O` here?
Answer: -4.67% (inactive)

Question: With `Nc1ccc(C(=O)Nc2ccccc2N)cc1` as the compound, how does the “cytotoxicity increase” value read?
Answer: -4.83% [at 35.3 µM] (inactive)

Question: Which “cytotoxicity increase” value does the source give for `CN1CCN(C2=Nc3ccccc3Sc3ccc(Cl)cc32)CC1` here?
Answer: -0.793% [at 35.3 µM] (inactive)

Question: With `CCc1nn(C2CCCCC2)c2cc(C3(C#N)CCC(C(=O)O)CC3)ccc12` (stereo not given) as the compound, how does the “cytotoxicity increase” value read?
Answer: -8.06% (inactive)

Question: With `O=C(O)/C=C/c1cnc[nH]1` as the compound, how does the “cytotoxicity increase” value read?
Answer: -4.43% (inactive)

Question: With `CC(C)=CCCC(C)CC=O` (stereo not given) as the compound, how does the “cytotoxicity increase” value read?
Answer: -16.2% (inactive)

Question: For `CCCCCc1ccc(N)cc1`, which “cytotoxicity increase” value is on record?
Answer: 14.2% (inactive)

Question: With `O=C(/C=C/c1ccc(O)c(O)c1)O[C@@H]1C[C@](O)(C(=O)O)C[C@@H](O)[C@H]1O` as the compound, how does the “cytotoxicity increase” value read?
Answer: -6.76% (inactive)

Question: For `CCCCCCCCCCCCC(=O)O`, which “cytotoxicity increase” value is on record?
Answer: -0.727% (inactive)

Question: For `CN(C)C/C=C(/c1ccc(Br)cc1)c1cccnc1`, which “cytotoxicity increase” value is on record?
Answer: 5.99% [at 35.3 µM] (inactive)

Question: For `CCN1CCC[C@H]1CNC(=O)c1c(OC)ccc(Br)c1OC`, which “cytotoxicity increase” value is on record?
Answer: -2.81% [at 35.3 µM] (inactive)

Question: Which “cytotoxicity increase” value does the source give for `O=C(Cl)c1c(Cl)cccc1Cl` here?
Answer: 0.848% (inactive)

Question: Which “cytotoxicity increase” value does the source give for `CCN(CC)CCc1nc(-c2ccccc2)no1` here?
Answer: 6.52% [at 35.3 µM] (inactive)

Question: With `CCN(CC)CCOc1ccc2c(c1)C(=O)c1cc(OCCN(CC)CC)ccc1-2` as the compound, how does the “cytotoxicity increase” value read?
Answer: 1.5% [at 35.3 µM] (inactive)

Question: With `CCCCOc1cc(C(=O)OCCN(CC)CC)ccc1N` as the compound, how does the “cytotoxicity increase” value read?
Answer: 0.0002% [at 35.3 µM] (inactive)

Question: For `CCOc1cc(OCC)c(C(=O)CCC(=O)O)cc1OCC`, which “cytotoxicity increase” value is on record?
Answer: -0.31% [at 35.3 µM] (inactive)

Question: Which “cytotoxicity increase” value does the source give for `CCCCCCCCN(C)C` here?
Answer: -4.99% (inactive)

Question: Which “cytotoxicity increase” value does the source give for `CCCCCCCCCC(=O)OCC` here?
Answer: -10.3% (inactive)

Question: For `O=C(O)c1cccc(N(Cc2cccnc2)c2ccc(OC(F)F)c(OC(F)F)c2)c1`, which “cytotoxicity increase” value is on record?
Answer: -3.89% (inactive)

Question: With `CCCCCCOC(=O)CCC` as the compound, how does the “cytotoxicity increase” value read?
Answer: 2.85% (inactive)

Question: With `S=C(S)NCCNC(=S)S` as the compound, how does the “cytotoxicity increase” value read?
Answer: -9.51% (inactive)

Question: Which “cytotoxicity increase” value does the source give for `CCCOc1ccc2nc(NC(=O)OC)[nH]c2c1` here?
Answer: -2.63% [at 35.3 µM] (inactive)

Question: With `Cc1ccccc1N=Nc1ccc(N=Nc2c(O)ccc3ccccc23)c(C)c1` as the compound, how does the “cytotoxicity increase” value read?
Answer: -5.88% [at 35.3 µM] (inactive)

Question: With `N=C(N=C(N)N)N1CCOCC1` as the compound, how does the “cytotoxicity increase” value read?
Answer: -18.4% [at 35.3 µM] (inactive)

Question: With `CCOC(=S)SSC(=S)OCC` as the compound, how does the “cytotoxicity increase” value read?
Answer: -7.02% (inactive)

Question: With `COC(Cc1ccccc1)OC` as the compound, how does the “cytotoxicity increase” value read?
Answer: -13.1% (inactive)

Question: For `COc1ccc([C@@H]2Sc3ccccc3N(CCN(C)C)C(=O)[C@@H]2OC(C)=O)cc1`, which “cytotoxicity increase” value is on record?
Answer: -7.28% [at 35.3 µM] (inactive)

Question: With `CN(C(=O)CCCOc1ccc2[nH]c(=O)ccc2c1)C1CCCCC1` as the compound, how does the “cytotoxicity increase” value read?
Answer: 2.26% [at 35.3 µM] (inactive)

Question: With `CC[C@H](C)[C@@H](C(=O)O)n1sc2ccccc2c1=O` as the compound, how does the “cytotoxicity increase” value read?
Answer: -10.3% (inactive)

Question: With `O=C(O)Cc1sc(-c2ccccc2)nc1-c1ccc(Cl)cc1` as the compound, how does the “cytotoxicity increase” value read?
Answer: 3% [at 35.3 µM] (inactive)

Question: With `CCOc1ccc2[nH]cc(C(=O)NCc3ccccc3)c(=O)c2n1` as the compound, how does the “cytotoxicity increase” value read?
Answer: -9.54% (inactive)

Question: With `CN(c1nccc(=O)[nH]1)C1CCN(c2nc3ccccc3n2Cc2ccc(F)cc2)CC1` as the compound, how does the “cytotoxicity increase” value read?
Answer: -17.7% [at 35.3 µM] (inactive)

Question: For `Cc1cccc(C(C)(C)C)c1O`, which “cytotoxicity increase” value is on record?
Answer: 5.67% (inactive)

Question: Which “cytotoxicity increase” value does the source give for `CN(C)CCCNCCCN` here?
Answer: 6.96% (inactive)

Question: Which “cytotoxicity increase” value does the source give for `C=CC(=O)OCCOC(=O)CCC(=O)O` here?
Answer: -5.86% (inactive)

Question: For `CC(C)c1cccc(C(C)C)c1NC(=O)NS(=O)(=O)c1cc(C(C)(C)O)co1`, which “cytotoxicity increase” value is on record?
Answer: -6.51% (inactive)

Question: With `NC(=S)N/N=C/c1cccnc1` as the compound, how does the “cytotoxicity increase” value read?
Answer: 2.6% [at 35.3 µM] (inactive)

Question: With `CCCCC(CC)(CO)CO` as the compound, how does the “cytotoxicity increase” value read?
Answer: 3.91% (inactive)

Question: For `CCCCCCCCCO`, which “cytotoxicity increase” value is on record?
Answer: -1.7% (inactive)

Question: With `COC(=O)CSc1cc(N=c2sc(=O)n3n2CCCC3)c(F)cc1Cl` as the compound, how does the “cytotoxicity increase” value read?
Answer: -10.6% (inactive)
